The campaign covered roughly 310,000 compounds. About 14,000 (4.5%) showed an effect of 50% or more. The effect is printed as a negative number. The list comes from a sample in which strong results are over-represented; it also holds similar structures and randomly drawn compounds.
Molecular target: human ether-à-go-go-related gene (hERG) potassium channel (human, UniProt Q12809)
Experiment: primary screen, population patch clamp on CHO cells stably expressing hERG; higher = less effect of the substance
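Also: peak tail current of the secondary pulse compared with the same well before compound.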

human ether-à-go-go-related gene (hERG) potassium channel, sequence (Q12809 whole entry, looked up): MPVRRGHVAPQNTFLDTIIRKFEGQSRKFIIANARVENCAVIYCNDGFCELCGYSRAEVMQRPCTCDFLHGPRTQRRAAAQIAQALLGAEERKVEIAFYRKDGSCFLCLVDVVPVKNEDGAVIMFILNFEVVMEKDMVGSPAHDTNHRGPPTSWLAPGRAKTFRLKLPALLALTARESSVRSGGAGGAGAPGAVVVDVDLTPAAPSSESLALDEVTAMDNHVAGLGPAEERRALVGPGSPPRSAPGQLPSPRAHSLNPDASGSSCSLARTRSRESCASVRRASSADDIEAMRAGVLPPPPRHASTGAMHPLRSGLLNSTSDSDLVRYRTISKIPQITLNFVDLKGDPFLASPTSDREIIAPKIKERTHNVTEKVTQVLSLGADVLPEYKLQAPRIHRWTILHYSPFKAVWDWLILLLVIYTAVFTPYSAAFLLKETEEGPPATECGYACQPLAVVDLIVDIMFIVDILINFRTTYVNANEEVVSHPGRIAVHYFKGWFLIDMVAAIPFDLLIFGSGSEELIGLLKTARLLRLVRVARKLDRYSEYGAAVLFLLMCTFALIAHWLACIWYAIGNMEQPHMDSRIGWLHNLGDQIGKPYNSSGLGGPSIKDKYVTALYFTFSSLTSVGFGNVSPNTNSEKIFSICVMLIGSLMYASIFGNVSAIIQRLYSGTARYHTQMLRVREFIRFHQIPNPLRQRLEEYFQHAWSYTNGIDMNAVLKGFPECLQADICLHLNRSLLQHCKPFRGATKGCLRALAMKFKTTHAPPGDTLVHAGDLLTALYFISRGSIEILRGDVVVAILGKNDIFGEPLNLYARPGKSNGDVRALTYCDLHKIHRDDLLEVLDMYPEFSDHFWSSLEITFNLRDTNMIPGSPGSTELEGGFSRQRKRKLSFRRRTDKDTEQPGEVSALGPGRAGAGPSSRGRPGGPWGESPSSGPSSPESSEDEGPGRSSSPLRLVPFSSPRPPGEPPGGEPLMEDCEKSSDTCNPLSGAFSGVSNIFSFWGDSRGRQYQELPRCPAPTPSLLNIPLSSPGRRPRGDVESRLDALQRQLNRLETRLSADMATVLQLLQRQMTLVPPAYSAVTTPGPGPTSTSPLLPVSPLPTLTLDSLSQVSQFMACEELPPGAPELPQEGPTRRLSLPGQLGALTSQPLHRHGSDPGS

Structure (SMILES) | hERG current change (%, negative = inhibition) at 10uM
CCOC(=O)C1CCCN(C(=O)c2cn(CC)c3ccc(S(=O)(=O)N(C)C)cc3c2=O)C1 (stereo not shown) | 11.9%
Cc1cccc(N2CCN(C(=O)c3cc(S(=O)(=O)N(C)C)ccc3N3CCCC3)CC2)c1C | -12.3%
COc1ccccc1NC(=O)CON=C(N)CC(=O)NC1CCCCC1 | -1.99%
CC1(C)Cc2c(cnn2-c2ccc(F)cc2)C(NC(=O)CCC(F)(F)F)C1 (stereo not shown) | -42.8%
CCN(CC)CC#CCC(OC)(c1ccccc1)c1ccccc1.Cl | -32.5%
Cc1cccc(C(C)Nc2ccc([N+](=O)[O-])cn2)c1 (stereo not shown) | -68.9%
CS(=O)(=O)c1ccccc1-c1nnc(NC(=O)COc2ccc(Cl)cc2)o1 | -6.82%
CC(=O)c1ccc(-c2ccc(C(=O)NCC3CCCO3)o2)cc1 (stereo not shown) | -50.5%
CCC(CC)C(=O)N1N=C(c2ccc(NS(C)(=O)=O)cc2)CC1c1ccc(C)cc1 (stereo not shown) | -7.85%
NC(=O)CC(NC(=O)Cc1ccc(Cl)cc1)c1ccc(NC2CCN(Cc3ccccc3)CC2)c([N+](=O)[O-])c1 (stereo not shown) | -18.5%
CC(C)(O)C#Cc1ccc(CN2CCN(Cc3ccccc3)C(CCO)C2)cc1 (stereo not shown) | 12%
CCOC(=O)CC1C(=O)NCCN1C(=O)c1ccc(Cl)cc1 (stereo not shown) | 12.9%
N#Cc1ccc(N2CCCNCC2)nc1 | -88.5%
CC(=O)N(c1ccccc1)C1SC(=O)N(c2ccccc2)C1=O (stereo not shown) | 13.9%
Cn1c(O)c(C=NC2CCN(Cc3ccccc3)CC2)c(=O)n(C)c1=O | -20.4%
COC(=O)c1cccc(NC(=O)CSc2nnc(COc3ccc(C#N)cc3)n2-c2ccccc2)c1 | -73.5%
Cc1cc(Cl)ccc1OCCCC(=O)NNC(=O)c1ccncc1 | -30.2%
CCC(C)[C@H](NC(=O)N1CCn2c1nc1ccccc12)C(=O)NCCc1ccccc1 (stereo partly shown) | -2.42%
CC(C)CCOP(N)(=O)Oc1ccccc1Cl (stereo not shown) | 18.1%
Cc1c(CCOC(=O)C23CC4(C)CC(C)(CC(C)(C4)C2)C3)sc[n+]1CC(=O)c1ccccc1.[Br-] | -19.5%
COc1ccc2oc(=O)c(C(=O)N3c4ccccc4CC3C)cc2c1 (stereo not shown) | -21.6%
Cc1ccc(CC(=O)NC2CCN(Cc3ccccc3)CC2)cc1 | -12.7%
Cc1ccc(-n2nnnc2SCC(=O)N2CCCCC2)cc1 | -3.3%
O=c1c2ccccc2nc(/C=C/c2ccc3c(c2)OCO3)n1-c1cccc(O)c1 | -7.38%
COc1ccc(-c2csc(NC(=O)c3ccc(C(C)(C)C)cc3)c2C(=O)O)cc1 | 24.9%
